Reference: PubChem BioAssay AID2501 (Southern Research Specialized Biocontainment Screening …, 2010)
The whole screen tested about 2,200 compounds, of which about 1,200 (55%) were called active. Cut-off not given; nearly all actives show IC50 up to about 92 µM. So high a share suggests a set chosen from earlier hits. This is one part of the list.

Test: counter assay for TAg ATPase ADP read-out – biochemical, ADP-Hunter, fluorescence, counter-screen (AID 2501);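 further: purified T antigen ATPase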
Settings: series mostly up to 100 µM

| SMILES | IC50 |
| --- | --- |
| O=C1NC(=O)N(CCc2ccc(F)cc2)C(=O)/C1=C/c1ccco1 | inactive |
| CN1C(=O)NC(=O)/C(=C/c2ccc([N+](=O)[O-])o2)C1=O | inactive |
| C[C@]12CC[C@@H]3c4ccc(O)c(O)c4CC[C@H]3[C@@H]1CC[C@@H]2O | inactive |
| COc1cc2c(cc1O)CC[n+]1cc3c(OC)c(OC)ccc3cc1-2 | 4.22 µM (active) |
| COc1ccc(-n2c(/C=C/c3ccc(O)c(O)c3)nc3ccccc3c2=O)cc1 | 24.2 µM (active) |
| O=c1[nH]c(=O)n(Cc2ccccc2)c(O)c1/C=C1\C=Nc2ccccc21 | inactive |
| O=C1NC(=O)N(c2ccccc2)C(=O)/C1=C/c1ccc([N+](=O)[O-])s1 | inactive |
| CCCCC(=O)N/N=C/c1c(O)n(Cc2ccco2)c(=O)[nH]c1=O | inactive |
| Cc1cc(/C=C2\C(=O)NC(=O)N(c3ccc(Cl)cc3)C2=O)c(C)n1-c1sc2c(c1C#N)CCCC2 | inactive |
| C[CH2][Hg][S]c1ccccc1C(=O)O | inactive |
| CCOc1ccc(N2C(=O)NC(=O)/C(=C\c3ccccc3[N+](=O)[O-])C2=O)cc1 | inactive |
| O=C1NC(=S)NC(=O)C1=Cc1ccc(Br)s1 | inactive |
| Nc1ccc2c(c1)Cc1ccccc1-2 | 4.77 µM (active) |
| O=C(O)c1cccc2c1NC(C(=O)O)C1CC(Sc3ccccc3[N+](=O)[O-])C(Cl)C21 (stereo not drawn) | inactive |
| CNC(C)Cc1ccccc1Sc1ccc(O)cc1 (stereo not drawn) | 2.47 µM (active) |
| COc1ccc(CN2C(=O)NC(=O)/C(=C/c3ccc([N+](=O)[O-])o3)C2=O)cc1 | inactive |
| O=C1NC(=O)C(=Cc2ccc(-c3cc(Cl)ccc3[N+](=O)[O-])o2)C(=O)N1 | inactive |
| COc1ccc(N2C(=O)/C(=C/c3ccc(C)o3)C(=O)NC2=S)c(OC)c1 | inactive |
| CNC(=O)Oc1ccc(-c2cn3cc(Cl)ccc3n2)cc1 | inactive |
| O=c1[nH]sc2cc(F)ccc12 | inactive |
| O=C(CN1CCCC1=O)N1CCOCC1 | inactive |
| COc1cc2c(ccc3cc(OC)c(OC)c(O)c32)cc1O | 39.6 µM (active) |
| CCN1C(=O)C(=C/C=C/c2ccco2)C(=O)N(CC)C1=S | inactive |
| N/C(=N\N=C/c1ccc(-c2ccc(O)c(C(=O)O)c2)o1)N[N+](=O)[O-] | inactive |
| O=C1N[C@H](Cc2ccccc2)C(=O)N2[C@@H]3[C@H](C[C@@H]12)c1ccccc1N3OOSc1ccccc1 | inactive |
| Cc1ccc(N2C(=O)NC(=O)/C(=C\C=C\c3ccco3)C2=O)cc1C | inactive |

| SMILES | IC50 |
| --- | --- |
| O=c1c2ccccc2[se]n1-c1ccccc1 | 10.9 µM (active) |
| CN1C(=O)/C(=C/C=C/c2ccco2)C(=O)NC1=S | inactive |
| N#Cc1c(/N=C/c2c(O)n(Cc3ccco3)c(=O)[nH]c2=O)sc2c1CCCC2 | 27.2 µM (active) |
| O=C1NC(=O)N(c2ccccc2)C(=O)/C1=C\c1ccc2c3c(cccc13)CC2 | inactive |
| COc1ccc(/C=C2/C(=O)N(Cc3ccco3)C(=O)N(C(C)C)C2=O)cc1 | inactive |
| CC(C)Nc1ccc(Nc2ccccc2)cc1 | 5.82 µM (active) |
| CCN1CCN(c2ccc(N)cc2C)CC1 | 4 µM (active) |
| Cc1cccc(OCCn2cccc2/C=C2/C(=O)NC(=O)N(Cc3ccco3)C2=O)c1 | inactive |
| CC1CN=C(Nc2ccc(N(C)C)cc2)S1 (stereo not drawn) | 7.09 µM (active) |
| CCCNC(=O)N1C2CCC1CC(O)(c1cccnc1)C2 (stereo not drawn) | inactive |
| O=c1[nH]c(=S)n(C2CC2)c(O)c1/C=N/Nc1ccccc1 | 3.94 µM (active) |
| CCN(CC)c1ccc(N=Cc2c(O)n(-c3ccccc3C)c(=O)[nH]c2=O)cc1 | 7.13 µM (active) |
| O=C1NC(=S)NC(=O)C1=Cc1cccn1-c1ccc(O)cc1 | inactive |
| CCN(CC)c1ccc(/C=C2\C(=O)NC(=O)N(Cc3ccco3)C2=O)cc1 | inactive |
| O=C(O)CCn1cc(C=C2C(=O)NC(=S)NC2=O)c(-c2cccc(Cl)c2)n1 | inactive |
| CP(=O)(Nc1ccccc1)C(Cl)(Cl)Cl (stereo not drawn) | inactive |
| Oc1ccc(/C=N/NP(=S)(c2ccccc2)c2ccccc2)cc1O | 35.3 µM (active) |
| COc1cc(C=C2C(=O)NC(=O)NC2=O)ccc1O | 19.6 µM (active) |
| CCC(C)N1C(=O)NC(=O)C2(Cc3c(ccc4ccccc34)N(C)C2)C1=O (stereo not drawn) | 23.3 µM (active) |
| O=C1NC(=S)N(c2ccc(F)cc2)C(=O)/C1=C\c1ccoc1 | inactive |
| Cc1ccc(/C=C2\C(=O)NC(=S)N(c3cccc(F)c3)C2=O)o1 | inactive |
| CC1=NCCc2c1[nH]c1cc(O)ccc21 | 4.35 µM (active) |
| O=C1NC(=O)N(c2ccc(Br)cc2)C(=O)/C1=C/c1ccsc1 | inactive |
| Cc1cc(C=C2C(=O)N(C)C(=S)N(C)C2=O)c(C)n1-c1ccncc1 | inactive |
| Cc1ccc2c(c1)=NC(=O)/C(=C/c1c(O)[nH]c(=O)[nH]c1=O)C=2 | inactive |
| COc1ccc(/C=C2/C(=O)NC(=S)N(C3CC3)C2=O)cc1CN1C(=O)c2ccccc2C1=O | inactive |

| SMILES | IC50 |
| --- | --- |
| COc1cccc(-n2c(/C=C/c3ccc(O)c(O)c3)nc3ccccc3c2=O)c1 | 7 µM (active) |
| NCCc1c[nH]c2ccc(O)cc12 | 10.5 µM (active) |
| Cc1ccccc1-n1c(O)c(C=Nc2ccc(N(C)C)cc2)c(=O)[nH]c1=O | 5.9 µM (active) |
| O=C(c1ccc2nc(-c3ccco3)c(-c3ccco3)nc2c1)N1CCC2(CC1)OCCO2 | inactive |
| CC[C@H](C)/C=C(C)/C=C/C1=CC2=C(Cl)C(=O)[C@@](C)(OC(C)=O)C(=O)C2=CO1 | inactive |
| O=C1NC(=O)N(c2cccc(Cl)c2)C(=O)/C1=C\c1ccc(Sc2nc3ccccc3[nH]2)o1 | inactive |
| O=C1NC(=O)C(=Cc2ccc(-c3ccc(F)cc3O)o2)C(=O)N1 | inactive |
| CN(c1ccc(OCC(=O)N2CCN(C/C=C/c3ccccc3)CC2)cc1)S(=O)(=O)c1cccs1 | inactive |
| C=C1C(=O)O[C@H]2[C@H]1[C@H](OC(=O)CC(=O)O[C@@H]1C[C@@H](C)[C@@H]3C=CC(=O)[C@@]3(C)[C@H]3OC(=O)C(=C)[C@H]13)C[C@@H](C)[C@H]1C=CC(=O)[C@]12C | inactive |
| O=C1NC(=O)C(=Cc2ccc(OCCOc3ccc([N+](=O)[O-])cc3)cc2)C(=O)N1 | inactive |
| O=C1NC(=O)C(=Cc2ccc(-c3ccccc3[N+](=O)[O-])o2)C(=O)N1 | inactive |
| CCCCN1C(=O)/C(=C/C=C/c2ccco2)C(=O)NC1=S | inactive |
| CN1CCN(/N=C/c2c[nH]c3ccccc23)CC1 | 6.59 µM (active) |
| CCOc1cc(-c2ccc(N)c(OCC)c2)ccc1N | 1.03 µM (active) |
| COc1cc(/C=C2\C(=O)NC(=O)N(CCc3ccc(F)cc3)C2=O)ccc1O | 6.23 µM (active) |
| Cc1cccc(N2C(=O)NC(=O)/C(=C/c3ccc(-c4ccc(C(=O)O)c(Cl)c4)o3)C2=O)c1 | inactive |
| CCOc1ccccc1N1C(=O)NC(=O)/C(=C/c2ccc3c4c(cccc24)CC3)C1=O | inactive |
| COc1ccc(CN2C(=O)NC(=O)/C(=C/c3ccoc3)C2=O)cc1 | inactive |
| CCCCN1C(=O)/C(=C/c2ccc(N(C)C)cc2)C(=O)N(Cc2ccco2)C1=O | inactive |
| C=C(C=O)CC1CC(O)[C@]2(C)OC3CC4OC5C[C@]6(C)O[C@]7(C)CCC8OC9C[C@]%10(C)OC%11C(C)=CC(=O)OC%11CC%10OC9C[C@@H](C)C8OC7CC6O[C@]5(C)CC5OC5C4OC3CC2O1 (stereo partly drawn) | inactive |
| Cc1nc2cc([N+](=O)[O-])ccc2c(=O)n1-c1ccc(Br)cc1 | inactive |
| O=C1NC(=O)N(c2ccccc2)C(=O)/C1=C/C=C/c1ccco1 | inactive |
| COc1cccc(N2C(=O)NC(=O)/C(=C\c3ccc([N+](=O)[O-])s3)C2=O)c1 | inactive |
| CN(C)c1ccc(NC(=O)CN2CCC(O)(c3ccccc3)CC2)cc1 | 2.88 µM (active) |
| CN(C)c1ccc(NC(=O)CN2C(=O)CN=C(c3ccccc3)c3ccccc32)cc1 | 9.96 µM (active) |
| N/C(=N\[N+](=O)[O-])N/N=C/c1ccc(O)cc1 | 2.93 µM (active) |

| SMILES | IC50 |
| --- | --- |
| O=C(O)c1c[nH]c2ccc(S(=O)(=O)N(CCCl)CCCl)cc12 | inactive |
| Cc1ccccc1N1C(=O)NC(=O)/C(=C\c2cnn(-c3ccccc3)c2)C1=O | inactive |
| CCOc1cccc(OCC)c2c(C)[n+](CC3CCCO3)c(C)c1-2 (stereo not drawn) | inactive |
| O=C1NC(=O)C(=Cc2ccccc2OCCOc2ccc([N+](=O)[O-])cc2)C(=O)N1 | inactive |
| CCc1c(C)nc(N)nc1N1N=C1SC(C(C)=O)C(C)=O | inactive |
| COC(=O)C1=Nc2ccccc2/C1=C\c1c(O)n(-c2ccc(OC)cc2)c(=O)[nH]c1=O | inactive |
| O=C1NC(=O)N(c2ccc(Cl)cc2)C(=O)/C1=C\c1ccc(Sc2nc3ccccc3[nH]2)o1 | inactive |
| CCN1C(=O)/C(=C\c2ccc([N+](=O)[O-])s2)C(=O)NC1=S | inactive |
| CN1C2CCC1CC(=NO)C2 | inactive |
| CNC(=O)Oc1ccc2ncccc2c1 | 24.1 µM (active) |
| O=C1NC(=O)N(c2ccccc2F)C(=O)/C1=C/c1ccc(Sc2nc3ccccc3[nH]2)o1 | inactive |
| Cc1ccc2c(c1)C1CN(C)CCC1N2C(=O)Nc1cccc(C(F)(F)F)c1 (stereo not drawn) | inactive |
| O=c1[nH]c(=S)n(-c2ccccc2F)c(O)c1C=Nc1ccc(N2CCOCC2)cc1 | 5.34 µM (active) |
| COc1ccc(/C=C2/C(=O)NC(=O)N(Cc3ccco3)C2=O)cc1 | inactive |
| C1=Cc2ccccc2Nc2ccccc21 | 4.79 µM (active) |
| CCN(CC)c1ccc(N=Cc2c(O)n(-c3cc(OC)ccc3OC)c(=O)[nH]c2=O)cc1 | 6.82 µM (active) |
| CN(C)c1ccc(NC(=O)CN2C3CCCC2CC(NC(=O)c2ccccc2)C3)cc1 (stereo not drawn) | 3.12 µM (active) |
| CN1C(=O)/C(=C/c2cccn2-c2ccc3ccccc3c2)C(=O)NC1=S | inactive |
| O=C1NC(=O)N(Cc2ccco2)C(=O)/C1=C/c1cccn1CCOc1ccccc1Cl | inactive |
| CN(C)[C@@H]1C(=O)C(C(N)=O)=C(O)[C@@]2(O)C(=O)C3=C(O)c4c(O)cccc4[C@@](C)(O)[C@H]3[C@H](O)[C@@H]12 | inactive |
| O=C1NC(=O)N(c2ccccc2)C(=O)/C1=C\C=C\c1ccccc1 | inactive |
| O=C1NC(=O)C(=Cc2cc3c(cc2[N+](=O)[O-])OCO3)C(=O)N1 | inactive |
| CN1CCc2cc(O)cc3c2[C@H]1Cc1ccc(O)c(O)c1-3 | inactive |
| O=C(O)c1cc[c]([Hg][Cl])cc1 | inactive |
| Oc1cc2c(cc1O)[C@H]1c3ccccc3CN[C@@H]1CC2 | inactive |
